Calls of active or inactive are those of the source. Unless noted, no rule for the calls is given here.

The source of these data is PubChem BioAssay.

Assay [1] can be described thus: resazurin metabolic signal in HepG2 cells – cell-based, resazurin fluorescence, 24 h, PK04 Diversity Set, profiling panel (AID 1172). Also: test concentration not given here. The following applies: HepG2 viability, higher = more signal. Background: Alamar Blue is a resazurin reagent that responds to reducing activity.
The nature of assay [2]: budding yeast growth changes without added modifier – OD600, strain BY4716, 24 h, basal condition, primary screen (AID 1173). The conditions noted are these: S. cerevisiae BY4716 growth, OD600, 24 h; higher = more signal, called active from +8 up or from −8 down.
The nature of assay [3]: viability profiling in MM1S myeloma cells – cell-based, resazurin fluorescence, basal, 24 h, PK04 Diversity Set, profiling panel (AID 1174).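 Also: MM1S multiple myeloma cell line; test concentration not given here.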 The following applies: higher = more signal, called active from +8 up or from −8 down.
Assay [4] deals with Dihydroorotate dehydrogenase (quinone), mitochondrial (Plasmodium falciparum (isolate 3D7)) (UniProt Q08210). As to the kind of experiment: inhibition of P. falciparum DHODH – biochemical, C-terminal His tag, absorbance 600 nm, primary screen (AID 1175).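 Also: recombinant parasite enzyme with a five histidine tag at its C terminus; test concentration not given here.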 The following applies: PfDHODH enzyme, DCIP absorbance 600 nm; higher = more signal, called active from +8 up or from −8 down.
Sequence of Dihydroorotate dehydrogenase (quinone), mitochondrial (Plasmodium falciparum (isolate 3D7)) (Q08210 whole entry, looked up): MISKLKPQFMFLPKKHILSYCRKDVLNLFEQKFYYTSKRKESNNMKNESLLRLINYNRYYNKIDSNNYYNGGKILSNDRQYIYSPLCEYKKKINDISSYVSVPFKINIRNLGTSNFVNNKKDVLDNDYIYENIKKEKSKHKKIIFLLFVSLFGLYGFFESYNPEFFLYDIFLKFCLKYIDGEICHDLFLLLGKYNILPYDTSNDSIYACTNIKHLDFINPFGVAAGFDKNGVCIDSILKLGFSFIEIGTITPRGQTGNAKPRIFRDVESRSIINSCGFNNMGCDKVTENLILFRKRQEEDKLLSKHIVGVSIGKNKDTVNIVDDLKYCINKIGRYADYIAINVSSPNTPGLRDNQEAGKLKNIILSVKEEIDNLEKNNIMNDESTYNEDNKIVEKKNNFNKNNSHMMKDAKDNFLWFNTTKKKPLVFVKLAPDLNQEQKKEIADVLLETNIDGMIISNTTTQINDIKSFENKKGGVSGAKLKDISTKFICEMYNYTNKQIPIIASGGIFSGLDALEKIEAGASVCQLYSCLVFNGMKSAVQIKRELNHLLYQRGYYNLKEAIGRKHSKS

Assay [5] in a line: inhibition of PAO1 biofilm formation – strain PAO1, LB-PBS medium, absorbance 600 nm, primary screen (AID 1176). Also: test concentration not given here. The conditions noted are these: P. aeruginosa PAO1 growth/biofilm, A600, 12 h; higher = more signal.
The nature of assay [6]: growth modulation of vineyard yeast isolate – strain RM11-1a, OD600, basal, 24 h, primary screen (AID 1177).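 Also: cultures grown under basal conditions with no added stressor; test concentration not given here.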 The following applies: S. cerevisiae RM11-1a growth, OD600, 24 h; higher = more signal, called active from +8 up or from −8 down.
Assay [7] is described as follows: growth of efflux-deficient E. coli DRC39 – strain DRC39, OD650, 24 h, E. coli filamentation inducers, primary screen (AID 1178).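 Also: growth measured as culture turbidity by optical density at 650 nm; test concentration not given here.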 The following applies: E. coli DRC39 acrAB, higher = more signal, called active from +8 up or from −8 down.
Assay [8] can be described thus: growth of efflux-deficient E. coli DRC39 – strain DRC39, OD650, 48 h, E. coli filamentation inducers, primary screen (AID 1179).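 Also: screen aims at cell division blockers that make cells filament.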 The conditions noted are these: E. coli DRC39 delta-acrAB growth, higher = more signal, called active from +8 up or from −8 down.
The nature of assay [9]: viability profiling in RPMI8226 myeloma cells – cell-based, resazurin fluorescence, basal, 24 h, PK04 Diversity Set, profiling panel (AID 1180).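 Also: RPMI8826 multiple myeloma cell line at 5000 cells per well; test concentration not given here.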 The conditions noted are these: higher = more signal.
In assay [10] the target is E3 ubiquitin-protein ligase XIAP (Homo sapiens) (UniProt P98170). As to the kind of experiment: small molecules binding XIAP protein – biophysical, small-molecule microarray, fluorescence 635 nm, primary screen (AID 1181).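 Also: score merges 667 nm emission and signal to noise over triplicate slides.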 The following applies: higher = more signal.
Sequence of E3 ubiquitin-protein ligase XIAP (Homo sapiens) (P98170 whole entry, looked up): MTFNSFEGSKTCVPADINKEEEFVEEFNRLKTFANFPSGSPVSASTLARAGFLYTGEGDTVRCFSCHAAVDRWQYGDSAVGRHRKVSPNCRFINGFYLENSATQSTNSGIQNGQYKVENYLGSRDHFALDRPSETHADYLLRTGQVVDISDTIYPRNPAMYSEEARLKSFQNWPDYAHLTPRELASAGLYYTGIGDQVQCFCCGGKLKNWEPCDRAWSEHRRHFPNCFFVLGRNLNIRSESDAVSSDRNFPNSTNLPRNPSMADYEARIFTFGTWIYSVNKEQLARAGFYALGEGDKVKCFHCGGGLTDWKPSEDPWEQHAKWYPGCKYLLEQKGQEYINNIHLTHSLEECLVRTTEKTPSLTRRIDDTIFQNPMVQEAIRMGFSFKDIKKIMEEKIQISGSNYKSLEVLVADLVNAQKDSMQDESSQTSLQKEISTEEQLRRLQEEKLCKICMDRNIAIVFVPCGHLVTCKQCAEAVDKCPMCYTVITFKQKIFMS

`CCC[C@@H]1C[C@@]1(CCC)[C@@H](NP(=O)(c1ccccc1)c1ccccc1)c1ccc(Cl)cc1`: the z-score in assay [1] is 0.405; in [2] it was 1.3 (inactive); in assay [3], -0.601 (inactive); in assay [5], 0.439 (inactive); in assay [6], 0.525 (inactive); in assay [7], -0.919 (inactive). Moreover, the z-score was -0.26 (inactive) in assay [8] and -0.519 in [9]. Moreover, the composite z-score is -1.09 (inactive) in assay [4] and -0.0374 in assay [10].
Consider `COc1cc(CO)cc(I)c1O[C@H]1C=C(C(=O)NCCO)C[C@@H](N(CC2CCCCC2)C(=O)c2ccc(C(F)(F)F)cc2)[C@@H]1O`, for which the z-score was 0.445 in assay [1]; -1.02 (inactive) in assay [2]; -0.327 (inactive) in assay [3]; 0.425 (inactive) in [5]; 0.183 (inactive) in assay [6]; 0.342 (inactive) in assay [7]. Further, the values for the z-score in [8] and in assay [9] were 0.212 (inactive) and 0.508, respectively. In addition, the composite z-score in [4] is 0.345 (inactive); in assay [10], 0.0859.
For the molecule `Cc1ccc(S[C@]2(C(=O)NC3CC3)CC(=O)N(Cc3ccccc3Cl)[C@@H]2c2ccc(CO)cc2I)cc1`, the z-score in assay [1] is -0.451; in assay [2], -4.44 (inactive); in assay [3], -3.72 (inactive); in assay [5], 0.348 (inactive); in [6], -0.526 (inactive); in [7] it was 0.17 (inactive). The z-score in assay [8] was 0.932 (inactive); in assay [9], -1.61. In addition, the composite z-score in assay [4] is -2.13 (inactive); in assay [10] it was -0.0118.
For `CC[C@@H]1[C@H]2C3C(=O)N(CC)C(=O)C3CC(=O)[C@H]2[C@H](c2ccc(C)cc2)N1S(=O)(=O)c1ccc(C)cc1` (stereo not given in full), the z-score in [1] is -0.881; in assay [2] it was 0.252 (inactive); in [3] it was -0.25 (inactive); in assay [5], -0.144 (inactive); in assay [6] it was 0.561 (inactive); in [7], -0.339 (inactive). Also, the values for the z-score in assay [8] and in assay [9] were 0.25 (inactive) and -0.695, respectively. For the same molecule, the composite z-score was -0.0972 (inactive) in [4] and -0.119 in assay [10].
As for `COC(=O)[C@@]1(Cc2ccccc2)[C@H]2c3cc(C(=O)N4CCCC4)n(C[C@H](O)CO)c3C[C@H]2CN1C(=O)c1ccccc1`, the z-score in assay [1] was -0.476; in assay [2], 1.08 (inactive); in assay [3], -0.688 (inactive); in assay [5], 0.0818 (inactive); in [6], 0.267 (inactive); in assay [7], -0.685 (inactive). For the same molecule, the z-score is -0.299 (inactive) in assay [8] and -0.746 in assay [9]. Besides, the composite z-score is 0.355 (inactive) in assay [4] and -0.099 in assay [10].
`NC(=O)N1C(=O)C2C(C1=O)C1C=C(CCCO)C2C(c2cccs2)N1Cc1cc2c(cc1Br)OCO2` (stereo not given): the z-score in assay [1] was 0.652; in assay [2], -2.37 (inactive); in assay [3], 0.271 (inactive); in assay [5], -0.259 (inactive); in assay [6], 0.0427 (inactive); in assay [7] it was 0.18 (inactive). Moreover, the z-score was 0.0419 (inactive) in [8] and 0.645 in assay [9]. For the same molecule, the values for the composite z-score in assay [4] and in assay [10] were -1.72 (inactive) and -0.267, respectively.
On to `CC(C)C(=C=CC[C@@H](O)c1ccccc1OCCO)C[C@@H](O)COCc1ccccc1`, for which the z-score in [1] is 0.669; in assay [2], -15.5 (active); in assay [3], 0.304 (inactive); in assay [5], 0.354 (inactive); in [6], -4.06 (inactive); in assay [7] it was 2.28 (inactive). Moreover, the z-score in assay [8] was 1.51 (inactive); in [9], 0.424. Further, the results for the composite z-score in assay [4] and in [10] were -5.41 (inactive) and 0.109, respectively.
